Shown are actives, neighbours in structure and some others; about 19% of the full set was active somewhere.
Gal4-VP16 FLuc: inhibits Gal4-VP16 luciferase reporter, ROR gamma counter-screen; Drosophila S2 Gal4-VP16 UAS-luciferase, luminescence, 20 h; Potency, µM (doses to about 53.6 µM), for inactives: top-dose activity, negative = inhibition, most hits filed as inhibitors; 3.5% of 310,000 active; AID 2546;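 also: Gal4-VP16 expression switched on by copper sulfate through the metallothionein promoter; nearly all actives have a fitted effect of over 50% in size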
TDP1 cell noCPT: qHTS for Inhibitors of human tyrosyl-DNA phosphodiesterase 1 (TDP1): qHTS in cells in absence of CPT; DT40 Tdp1-/- hTDP1 cells, no CPT, ATP luminescence, 48 h; Potency, µM (doses to about 46.2 µM), for inactives: at the highest dose activity change, negative = growth inhibition, actives largely listed as inhibitors; 15% of 420,000 active; AID 686978, 2013; also: nearly all actives have a fitted effect of over 55% in size
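No-CPT arm: Tdp1-/-;hTDP1 DT40 cells (400/well) plus compounds, incubated ≥48 hr at 37 °C. Readout CellTiter-Glo luminescence.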
TDP1 block: blocks human tyrosyl-DNA phosphodiesterase 1 | Q9NUW8 | recombinant TDP1, AlphaScreen DNA substrate cleavage | Potency, µM (series often up to 130 µM), inactives show top-dose activity change, negative = inhibition, most hits filed as inhibitors | 0.28% of 350,000 active | AID 485290; also: nearly all actives have a fitted effect of over 40% in size
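AlphaScreen read-out: signal falls as enzyme removes the 3' tyrosine-FITC from a 5'-biotinylated DNA oligo (15 nM, 5 min, RT). Enzyme was E. coli-made recombinant Tdp1 at 1 nM, exposed to compound for 15 min beforehand; beads 10 ug/ml, 10 min.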
RORg inh: blocks mouse ROR gamma transcriptional activity. Potency, µM (series often up to 53.6 µM), inactives show at the top dose activity change, negative = inhibition, actives largely listed as inhibitors. 5.4% of 310,000 active. P51450. Drosophila S2 Gal4-RORgamma UAS-luciferase reporter, 20 h; also: nearly all actives have a fitted effect of over 60% in size
Target sequence (P51450 whole entry, looked up, the tested form may be a part): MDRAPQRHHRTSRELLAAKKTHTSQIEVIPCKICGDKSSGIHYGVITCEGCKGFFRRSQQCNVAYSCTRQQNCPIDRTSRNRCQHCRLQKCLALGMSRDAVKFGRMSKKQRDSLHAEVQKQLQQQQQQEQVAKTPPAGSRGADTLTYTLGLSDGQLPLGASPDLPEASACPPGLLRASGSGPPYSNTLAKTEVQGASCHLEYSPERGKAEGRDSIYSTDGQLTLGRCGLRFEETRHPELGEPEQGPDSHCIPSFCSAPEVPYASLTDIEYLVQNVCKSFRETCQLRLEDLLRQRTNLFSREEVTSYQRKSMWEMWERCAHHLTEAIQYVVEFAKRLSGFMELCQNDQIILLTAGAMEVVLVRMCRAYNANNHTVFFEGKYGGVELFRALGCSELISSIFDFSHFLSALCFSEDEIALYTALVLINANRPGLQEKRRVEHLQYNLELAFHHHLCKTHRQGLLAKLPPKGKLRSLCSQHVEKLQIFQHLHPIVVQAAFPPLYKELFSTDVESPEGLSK
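Luminescence from a UAS-regulated Photinus luciferase reporter in stably transfected Drosophila Schneider cells is measured; decreased signal marks ROR gamma inhibition. Fusion expression is induced by 700 uM copper sulfate for 20 hr.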
TDP1 cell CPT: growth inhibition of DT40 Tdp1-/-;hTDP1 cells with camptothecin (screen for TDP1 inhibitors); chicken DT40 Tdp1-/-;hTDP1 cells + 20 nM CPT, ATP luminescence, 48 h; Potency, µM (highest dose often 46.2 µM), without a hit: at the highest dose activity change, negative = growth inhibition, most hits filed as inhibitors; 12% of 420,000 active; AID 686979; also: nearly all actives have a fitted effect of over 55% in size
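Cell growth measured by CellTiter-Glo luminescence after a minimum 48 h, 37 C compound exposure with 20 nM CPT in Tdp1-knockout DT40 cells stably expressing hTDP1, seeded 400/well; qHTS titration format.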
* marks the source's active call; other numbers are inactive results; ? = inconclusive; . = not tested or not shown; [ ] = dose if it differs, or a comment. Calls follow the shape of the dose curve; as a rule, active = well fitted curve in the direction sought with a large enough effect; inconclusive = small, poorly fitted or top-dose-only effect, or another doubt; inactive = no such curve, though single readings can be large; an effect the other way counts as inactive or inconclusive. % is scaled to controls: 0 for no effect and ±100 for the full control effect; potency is read from the fitted curve at half-maximal effect.

SMILES	Gal4-VP16 FLuc	TDP1 cell noCPT	TDP1 block	RORg inh	TDP1 cell CPT
CCCC(CNC(C)=O)(C1=CCCCC1)c1ccccc1 (stereo not given)	.	13µM*	.	.	18µM*
COc1ccc(CN2CCN(C(=O)c3c(-c4ccccc4)noc3C)CC2)cc1F	.	23µM*	0%	.	?
O=C(NNS(=O)(=O)c1ccc(Cl)cc1)c1cnn(-c2ccccc2)c1-n1cccc1	0%	2.1µM*	3%	-11%	1.5µM*
CCc1nc(SCC(=O)NC2CCCC2)c2oc3ccccc3c2n1	-9%	?	0%	-17%	?
Cc1ccc(-c2cc(-c3ccccc3Cl)[nH]n2)c(O)c1	?	?	7%	?	?
COc1ccccc1CNC(=O)[C@H](C)NC(=O)C1CCN(C(=O)[C@@H](N)C(C)C)CC1	-2%	0%	.	0%	-12%
Cc1ccccc1OCCC(=O)N1CCN(S(=O)(=O)c2ccc(Br)cc2)CC1	.	23µM*	1%[0.505 µM]	.	?
Cc1nc(N/N=C/c2ccccn2)sc1C	0.5µM*	1.3µM*	11%	0.11µM*	1.3µM*
COc1ccc(CCC(=O)Nc2ccc(OC)c(S(=O)(=O)N3CCCCC3)c2)cc1OC	.	?	-1%	.	21µM*
COc1ccc2c(c1)c(CC(=O)Nc1ccc(C)cc1)c(C)n2C(=O)c1ccc(Cl)cc1	-7%	21µM*	-6%	9%	?
COc1cc2c(cc1NC(=S)Nc1cccc(C(F)(F)F)c1)oc1ccccc12	?	29µM*	3%	?	23µM*
COc1ccc(OCCNC(=O)CSc2ccc(C(F)(F)F)cc2[N+](=O)[O-])cc1	-19%	?	2%	-12%	16%
CC(=O)c1ccc(NC(=O)Cn2cc(S(=O)(=O)Cc3cccc(Cl)c3)c3ccccc32)cc1	.	23µM*	6%	.	23µM*
CC(=O)Nc1cccc(C(=O)NC2CCCc3c2cnn3-c2ccc(C(C)(C)C)cc2)c1 (stereo not given)	-26%	?	4%	?	?
CC(=O)N(C)C[C@H]1Oc2cc(Br)ccc2S(=O)(=O)N([C@H](C)CO)C[C@@H]1C	.	1%	.	.	0%
COc1ccc(C(=O)Nc2ccc(N3CCN(C(C)=O)CC3)cc2)cc1[N+](=O)[O-]	-3%	.	1%	1%	.
Cn1c(=O)c2c(ncn2CC(=O)N2CCN(c3cccc(Cl)c3)CC2)n(C)c1=O	0%	-16%	7%	12%	-23%
CCc1nnc(NC(=O)c2cc(-c3ccncc3)nc3ccccc23)s1	-1%	-2%	8%	-4%	-18%
COc1ccccc1C(=O)NNC(=O)C1CCN(C(=O)OC(C)(C)C)CC1	0%	20%	-1%	0%	0%
COc1ccc(NC(=O)c2cc(Br)c(Br)s2)cn1	5%	?	-3%	28%	0%
Cc1ccc(CN2CCC[C@]3(N[C@H](c4ccc(C(F)(F)F)cc4)[C@@H]4C(=O)N(Cc5ccccc5)C(=O)[C@@H]43)C2=O)cc1	.	21µM*	.	.	21µM*
Cn1nccc1C(=O)Nc1cccc(C(F)(F)F)c1	3%	-6%	3%	23%	-12%
COc1cc(/C=C/CN2CCC(C(=O)NC(c3ccc(F)cc3)c3ccc4ccccc4n3)CC2)ccc1OC(C)=O (stereo not given)	.	15µM*	.	.	?
N#C/C(=C\c1cccnc1)C(=O)Nc1ccc(Cl)cc1	1%	0%	5%	-25%	?
Cc1cccc(Nc2c([N+](=O)[O-])ccc3nonc23)c1C	16%	11%	.	9%	-3%
SMILES	Gal4-VP16 FLuc	TDP1 cell noCPT	TDP1 block	RORg inh	TDP1 cell CPT
Cn1c(N)c(C(=O)COC(=O)c2ccc3c(c2)OCCO3)c(=O)n(C)c1=O	-3%	-9%	-2%	11%	10%
S=c1[nH]nc(Cc2ccccc2)n1-c1ccccc1	20µM*	-11%	-1%	11µM*	-13%
O=c1ccc2nc3ccccc3sc-2c1	.	1.5µM*	.	.	0.65µM*
O=c1c2ccccc2nc(COc2ccccc2)n1/N=C/c1ccc(O)c(O)c1	5%	10µM*	6%	0%	15µM*
CCn1c(C)c(C)c2cc(C(=O)NCC(C)c3ccccc3)ccc21 (stereo not given)	.	29µM*	8%	.	16µM*
O=C(NC(=S)NNC(=O)c1ccccc1O)c1ccc([N+](=O)[O-])cc1	4%	15µM*	.	2%	26µM*
CCc1n(CC(O)COCc2ccccc2)c2ccccc2[n+]1C (stereo not given)	3%	?	8%	-10%	?
CN1C(=O)Cc2cc(S(=O)(=O)CCC(=O)Nc3ccc(Cl)c(C(F)(F)F)c3)ccc21	.	?	0%	.	23µM*
CC12C(=O)N(Cc3ccco3)C(=O)C1C1c3ccccc3C2c2ccccc21 (stereo not given)	-26%	23µM*	-2%	-5%	?
C/C(=N\Nc1ccc([N+](=O)[O-])cc1[N+](=O)[O-])c1ccc(-n2nncc2C(C)(C)C)cc1	0%	13µM*	11%	38%	21µM*
Cc1cc(S(=O)(=O)NC2CCCCC2)ccc1OCC(=O)N1CCOCC1	-20%	-22%	5%	13%	-28%

Screens: PubChem, National Center for Advancing Translational Sciences (NCATS)
